Reference: PubChem BioAssay AID1030 (National Center for Advancing Translational Sciences (NCATS), 2008)
Out of some 220,000 compounds screened, about 16,000 (7.3%) were called active. Where a call stands in place of a potency, no number is given. Another 25% or so got no clear call; they are omitted. This excerpt belongs to a sample that is enriched for actives. Values without a mark were called inactive. Calls follow the shape of the dose curve; as a rule, active = well fitted inhibition curve with a large enough effect (not every such curve was filed as active); inconclusive = small, poorly fitted or top-dose-only effect, or another doubt; inactive = no such curve, though single readings can be large or run the other way.

molecular target: Aldehyde dehydrogenase 1A1 (Homo sapiens) (UniProt P00352); test: qHTS Assay for Inhibitors of Aldehyde Dehydrogenase 1 (ALDH1A1); conditions: Purified ALDH1A1, NADH fluorescence, propionaldehyde substrate; series mostly up to 75.3 µM
Potency is read from the fitted curve at half-maximal effect.

Chain of Aldehyde dehydrogenase 1A1 (Homo sapiens) (P00352 whole entry, looked up): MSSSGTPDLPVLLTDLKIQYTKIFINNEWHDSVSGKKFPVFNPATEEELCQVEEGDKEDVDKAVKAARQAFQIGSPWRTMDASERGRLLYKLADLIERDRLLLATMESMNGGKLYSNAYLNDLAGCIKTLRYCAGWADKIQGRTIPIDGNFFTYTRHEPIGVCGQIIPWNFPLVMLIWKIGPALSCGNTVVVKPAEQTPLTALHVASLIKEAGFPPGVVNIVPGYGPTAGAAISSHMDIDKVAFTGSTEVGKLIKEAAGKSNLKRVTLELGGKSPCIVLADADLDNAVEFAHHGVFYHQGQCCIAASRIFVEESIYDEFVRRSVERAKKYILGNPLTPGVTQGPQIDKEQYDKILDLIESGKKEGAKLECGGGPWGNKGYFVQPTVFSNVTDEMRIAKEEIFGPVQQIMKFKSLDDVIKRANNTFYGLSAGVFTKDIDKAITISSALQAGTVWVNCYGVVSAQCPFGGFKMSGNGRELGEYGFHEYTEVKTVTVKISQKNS

Compound | Potency | activity, negative = inhibition
Cc1ccc(C(=O)NN(CCC#N)C2=NS(=O)(=O)c3ccccc32)cc1 | inactive | 
CCOc1ccccc1-n1c(SCC(=O)N2CCCC2)nnc1-c1ccoc1C | inactive | 
CCCCn1c(=O)c(C(C)=O)c(O)c2ccccc21 | inactive | 
COC(=O)C(C)NC(=O)COc1ccc2ccccc2c1 (stereo not given) | inactive | 
Cn1cnc(C(F)(F)F)c1-c1ccc([N+](=O)[O-])cc1 | inactive | 
C=CCC1CCC(=O)N2CCCC12 (stereo not given) | inactive | 
CCC(=O)Nc1cc(C(F)(F)F)ccc1N1CCCC1 | inactive | 
COc1cc(OC)c(C(=O)N2CCCC2)cc1OC | inactive | 
CCc1cccc(OC2OC(CO)C(O)C(O)C2NC(C)=O)c1 (stereo not given) | inactive | 
O=S(=O)(Nc1ccc(Oc2ncccn2)c(Cl)c1)c1ccc(F)cc1 | 10 µM (active) | 
C/C(=C\c1ccco1)C1Nc2cccc3cccc(c23)N1 | 10 µM (active) | 
O=C(c1ccc(Cl)cc1)N1N=C(c2ccccn2)CC1(O)C(F)(F)F (stereo not given) | inactive | 
CCOc1ccc(NC(=O)Nc2cc(C)ccc2OC)cc1 | inactive | 
CC(Sc1nnnn1C1CCCCC1)C(=O)O (stereo not given) | inactive | 
O=C(CNS(=O)(=O)c1cccc(C(F)(F)F)c1)Nc1ccccc1F | 31.6 µM (active) | 
CC1=C(C/C=C(\C)CCCC(C)CCCC(C)CCCC(C)C)C(=O)c2ccccc2C1=O (stereo not given) | inactive | 
CC(=O)NCCC(=O)Nc1nc(C)c(Cc2ccc3c(c2)OCO3)s1 | inactive | 
Cc1ccc(NC(=O)c2ccccn2)cc1S(=O)(=O)N1CCOCC1 | inactive | 
Cc1cc(/C=C2\SC(=Nc3ccc(N4CCOCC4)cc3)N(C)C2=O)c(C)n1-c1cccnc1 | inactive | 
CCc1ccccc1N1CN(Cc2ccco2)CNC1=S | inactive | 
Cc1cc(C(=O)Nc2ccccc2N2CCOCC2)c2ccccc2n1 | inactive | 
CC(C)OC(=O)CN1C(=O)c2ccccc2C1=O | inactive | 
C#CCNc1nc(C(C)C)nc2c1nnn2Cc1ccccc1F | 11.2 µM (active) | 
COc1ccc2c(c1)c(=O)c(C(=O)c1ccc(Cl)cc1)cn2CC(=O)Nc1ccc(F)cc1 | inactive | 
CSc1cccc(NC(=S)N(Cc2ccccc2)Cc2ccccn2)c1 | inactive | 
O=S(=O)(NCCc1ccccc1)c1ccccc1 | inactive | 
O=C(c1cccs1)C1C(c2ccc(Br)cc2)NC(=S)NC1(O)C(F)(F)F (stereo not given) | 3.16 µM (active) | 
CCC(C)(C)NC(=O)CN(C(=O)C(=O)Nc1ccc2c(c1)OCCO2)C(C)(C)CC | inactive | 

Compound | Potency | activity, negative = inhibition
N#CC1(C#N)C(C(=O)C23CC4CC(CC(C4)C2)C3)C12CCOCC2 (stereo not given) | inactive | 
O=C(CC1CCCCC1)NCc1ccco1 | inactive | 
O=C(O)Cc1ccc(-c2ccccc2)cc1 | inactive | 
CC1COc2ccccc2N1S(=O)(=O)c1ccccc1 (stereo not given) | inactive | 
CC(C)C(C)(C#N)NC(=O)CSc1nncn1-c1ccccc1 (stereo not given) | inactive | 
CN(C)c1nc(N)nc(CSc2nnnn2-c2cccc3ccccc23)n1 | 7.94 µM (active) | 
NS(=O)(=O)c1ccc(CNC(=O)c2ccc(Cl)cc2[N+](=O)[O-])cc1 | inactive | 
C/C=C/c1ccc(OCC(O)CN2CCCCCCC2)c(OC)c1 (stereo not given) | inactive | 
COc1cccc(C2/C(=C(/O)c3ccncc3)C(=O)C(=O)N2CCCN(C)C)c1 (stereo not given) | inactive | 
Cc1ccccc1CN1C[C@@H]2C[C@@H](c3ccc4nsnc4c3)N3CCC[C@@]23C1=O | inactive | 
Cc1cc(NC(=O)CN2C(=O)NC(C)(CCc3ccccc3)C2=O)no1 (stereo not given) | inactive | 
C/C(=N\Nc1nc(N2CCOCC2)nc(N2CCOCC2)n1)c1ccc([N+](=O)[O-])cc1 | inactive | 
CCC1CCCCN1C(=O)CSc1nc2c(c(=O)n(C)c(=O)n2C)n1C (stereo not given) | 12.6 µM (active) | 
Cc1cc(-c2ccc(/C=N/n3cnnc3)o2)c([N+](=O)[O-])cc1C | 10 µM (active) | 
COC(=O)C1=C(C(=O)OC)[C@@H]2N(C)c3ccccc3[C@@]23C[C@@H](C(=O)OC)N(C(=O)c2ccco2)C3=N1 |  | 11.6% [at 13.5 µM]
O=C(Nc1ccncc1)c1cc2ccccc2o1 | inactive | 
Cc1ccc(C)c(CSc2nc(-c3ccco3)nc3c2c(=O)n(C)c(=O)n3C)c1 | inactive | 
COC(=O)C1=C(C)N(C(C)c2ccccc2)C(=O)/C1=C\c1ccco1 (stereo not given) | inactive | 
O=S(=O)(c1cccs1)N1CCN(Cc2ccccc2)CC1 | inactive | 
O=C(C1CCCO1)N(c1ccc(F)cc1)C1C=CS(=O)(=O)C1 (stereo not given) | inactive | 
CCOc1ccc(C(CC(=O)O)NC(=O)C23CC4CC(CC(C4)C2)C3)cc1OC (stereo not given) | inactive | 
Cc1ccc(-n2cc(CN(C)Cc3nccn3C)c(-c3cccc(C)c3)n2)cc1 | inactive | 
Cc1c(NC(=O)/C=C/C(=O)O)cccc1[N+](=O)[O-] | 25.1 µM (active) | 
CCOC(=O)CSc1nc2c(c(=O)n(C)c(=O)n2C)n1Cc1ccccc1F | 39.8 µM (active) | 
CCc1cc(C(=O)c2ccc(OC)cc2)c(NC(=O)CN2CCN(C)CC2)s1 | inactive | 
COC(=O)C(NC(=O)c1ccc(OC)cc1)(Nc1ncc(S(=O)(=O)c2ccc([N+](=O)[O-])cc2)s1)C(F)(F)F (stereo not given) | inactive | 
COCCCN1C(=O)C(=O)/C(=C(/O)c2ccc3c(c2)CC(C)O3)C1c1cccnc1 (stereo not given) | 39.8 µM (active) | 
